Measured values published in ChEMBL document CHEMBL3988442, “University of Dundee, Small-Polar-MMV Screening Library” (2021).
Out of some 48,000 compounds screened, about 13,000 (27%) showed an effect of 50% or more. This is one part of the list.

What follows are compounds tested on Wolbachia pipientis (assay: Anti-Wolbachia Cell-Based Screen). Settings: 5 µM.
Type: functional
Design: scale not given: in the data most compounds retested in dose-response had high values

SMILES | Percent Effect
CCc1cnc(N2CC3(CCN(S(=O)(=O)C4CC4)C3)C2)nc1 | -6.098%
O=C(Cc1ccccc1)N1CCC2(CC1)CN(c1ncccn1)CCO2 | -17.85%
N#Cc1c(Cl)nsc1N1CCN(CC2CC2)CC1 | 5.491%
COC(=O)NCC(=O)NC(c1ccc(Cl)cc1)C(F)(F)F (stereo not given) | -6.665%
Cc1ccc(N2CCCC(NC(=O)C(C)(C)C#N)C2=O)cc1 (stereo not given) | -7.395%
c1cnn(CC2CCCCN2Cc2cn3ccsc3n2)c1 (stereo not given) | 2.763%
COCCN(C(=O)c1ccoc1C)c1ccc(C#N)cc1 | -4.794%
NC(=O)c1cn[nH]c1C1CCCN1C(=O)COc1ccccc1 (stereo not given) | 125.9%
CCC(NC(=O)Nc1ccc(OC)c(C)c1)c1ccncc1 (stereo not given) | -4.572%
O=C(Nc1nncs1)c1ccc(O)nc1 | -7.078%
O=C(c1ccoc1)N1CC[C@H]2C[C@@H](c3nnc(C4CC4)o3)O[C@@H]2C1 | 103%
CCCc1nc(CNCC2CCCN2c2cccnn2)no1 (stereo not given) | 124.8%
COCCN(CCC#N)S(=O)(=O)c1ccc(F)cc1F | 3.199%
CCC(CC)(CC(=O)OC)NC(=O)Nc1nnc(-c2ccccn2)s1 | -2.114%
CN(CCN1CCCCC1)C(=O)c1cc(CN2CCOCC2)on1 | 7.335%
CS(=O)(=O)N1CC[C@H]2OCC[C@@]2(C(=O)NCc2ccccn2)C1.O=C(O)C(F)(F)F | 125.2%
CNC(=O)C(C)(C)N1CCC[C@H]1C(=O)NCCN(C)C.Cl | 11.97%
CC(C)S(=O)(=O)CC(=O)N(Cc1ccsc1)c1ccccc1 | -3.342%
CCc1nc(CN2CCCN(C(=O)c3cn[nH]c3CC)CC2)cs1 | 9.391%
Cc1cnn(C2CCCN(C(=O)c3ccc4c(c3)CCC4)C2)c1 (stereo not given) | 100.4%
Cc1ccc(CN(CCCN(C)C)Cc2cnc(N(C)C)nc2)o1.O=C(O)CC(O)(CC(=O)O)C(=O)O | 115.6%
Cc1n[nH]c(C2CN(Cc3nnc(C4CC4)n3C)CCO2)n1 (stereo not given) | 1.096%
Cc1ccc(C(=O)N2CCCc3c(c(=O)n(C)n3C)C2)o1 | -7.196%
CCOCCNC(=O)[C@@H]1CCCN1c1nccc(Nc2ccccc2)n1 | 123.1%
CN(CCc1ccccc1)Cc1cc(C(=O)N2CCSCC2)no1 | -17.09%

SMILES | Percent Effect
Cn1cccc(NC(=O)N2CCC(COCc3ccccc3)C2)c1=O (stereo not given) | 7.256%
Cc1cnn(CC2CCCN2C(=O)CCc2ccco2)c1 (stereo not given) | 108.9%
NC(=O)NCC1CCCCN1C(=O)c1cc(F)cc(F)c1 (stereo not given) | 94.01%
CC(NS(C)(=O)=O)C(=O)Nc1ccc2oc(C3CC3)nc2c1 (stereo not given) | -12.46%
CC(C)NC(=O)CNC(C)COc1ccccc1 (stereo not given) | 2.359%
COc1ccc(CNC(=O)c2cc3c(nc2O)CCC(C)C3)cc1 (stereo not given) | -13.47%
CC(CNC(=O)c1cc(Cn2cnc3ccccc32)[nH]n1)N1CCCC1 (stereo not given) | 2.077%
CCc1ncc(C(=O)N(CC)CCOC)cn1 | -25.3%
CSCCCN1CCc2nc(N(C)C)nc(N3CCC(O)CC3)c2C1 | 3.21%
Cc1cc(=O)[nH]c(NCCNC(=O)CN2CCCCCC2)n1 | 0.3352%
Cc1c(C)n(CC(O)CN2CCC(C)CC2)c2c(Cl)cccc12 (stereo not given) | -13.14%
CC(C)C(=O)NCCCn1ncc2c(Cl)cccc21 | -4.05%
Cc1cc(C(=O)O)ccc1NS(=O)(=O)c1c(C)nn(C(C)C)c1C | -9.87%
CC1CCN(Cc2ccc(CNC(=O)c3ccn(C)c(=O)c3)cc2)CC1 | 110.1%
CC(C)c1noc(C(C)N2CCN(CCc3ccncc3)CC2)n1 (stereo not given) | -3.07%
O=C(NC[C@H]1OC[C@@H](NC(=O)c2ccccc2)[C@@H]1O)c1ccncc1 | -2.654%
CNC(=O)CC1c2cccnc2C(=O)N1Cc1ccccc1 (stereo not given) | 136.6%
CCc1csc(C2CCCN(C(=O)c3cnc[nH]3)C2)n1 (stereo not given) | 106.6%
CN(Cc1ccncc1)c1cncc(Br)c1 | 97.92%
NC(=O)CN(CC1CCOC1)C1CC1 (stereo not given) | 12.45%
O=C1CC(c2cccc(O)c2)c2c(c(C(=O)O)cn2-c2ccccc2)N1 (stereo not given) | 2.755%
CN(C)Cc1nn(C)c2c1CN(C(=O)Nc1ccc(F)cc1)C2 | -7.35%
CCc1csc(C2CCCN(C(=O)CCn3cc(C)cn3)C2)n1 (stereo not given) | -1.231%
Cc1ccc(CNC(=O)c2nc3c(o2)CN(c2ncccn2)C3)o1 | -19.04%
CCOc1ccc(CC(=O)N2CCN(c3nccn3CC)CC2)cc1.Cl | 105.4%
